HT1080 IDH1KD tx: qHTS for induction of synthetic lethality in tumor cells producing 2HG: qHTS for the HT-1080-IDH1KD cell line. HT-1080 IDH1 knockdown viability, ATP luminescence, 48 h. Potency, µM (top dose mostly 46.1 µM), for inactives: top-dose activity, negative = toxicity, hits mostly cytotoxic. 2% of 360,000 active. AID 686971, 2013;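 also: 0% = DMSO wells and -100% = cell-free medium wells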
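Knockdown cells (IDH1KD HT-1080) received compounds 2 h after plating at 750 cells/well and were kept 48 h at 37 °C in 5% FBS RPMI. A CellTiter-Glo luminescence read gave % activity for curve fitting.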
MCF10A rereplic: A quantitative high throughput screen for small molecules that induce DNA re-replication in MCF 10a normal breast cells; MCF 10A DNA re-replication, Hoechst nuclear intensity, 48 h; Potency, µM (titrated, usually from 46.1 µM), without a hit: top-dose activity, positive = re-replication, hits mostly activators; 2.9% of 350,000 active; AID 624296, 2012; also: % of control where 0% means no effect; nearly all actives have a fitted effect of over 50% in size
SW480 rereplic: A quantitative high throughput screen for small molecules that induce DNA re-replication in SW480 colon adenocarcinoma cells | SW480 DNA re-replication, Hoechst DNA content imaging, 48 h | Potency, µM (titrated, usually from 46.1 µM), without a hit: at the highest dose re-replication activation, actives largely listed as activators | 1.8% of 340,000 active; also: % of control where 0% means no effect; nearly all actives have a fitted effect of over 55% in size
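First, 250 cells per well were seeded. Next, compound or vehicle (23 nL) was pinned in, plates sat 48 hr at 37 C. Finally Hoechst was added for 40 min before fluorescence scanning.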
HT1080NT lethal: qHTS for induction of synthetic lethality in tumor cells producing 2HG: qHTS for the HT-1080-NT fibrosarcoma cell line; Potency, µM (titrated, usually from 46.1 µM), without a hit: top-dose activity, negative = less viability, most hits filed as cytotoxic; HT-1080-NT fibrosarcoma viability, CellTiter-Glo ATP luminescence, 48 h; 1.6% of 360,000 active;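 also: NT is the 2HG producing partner of a matched IDH1 knockdown line; 0% = DMSO-treated cells and -100% = media-only wells without cells; nearly all actives have a fitted effect of over 55% in size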
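Toxicity toward the 2HG-producing NT line was scored as %Activity, normalised to DMSO and no-cell wells, from CellTiter-Glo luminescence after 48 hours' treatment.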
KB-V1 MDR tox: qHTS assay for MDR1-selective chemotherapeutics: Primary screen using the drug-selected MDR subline cells KB-V1 | KB-V1 MDR cells viability, CellTiter-Glo, 72 h | 3.4% of 400,000 active | Potency, µM (doses to about 46.1 µM), usual class: cytotoxic | AID 1347076, 2019; also: % is scaled to controls: 0 for no effect and ±100 for the full control effect; nearly all actives have a fitted effect of over 60% in size
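qHTS viability screen in drug-selected KB-V1 MDR cells: 72 h compound treatment at 37 degrees C, ATP luminescence end point.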
KB-3-1 cytotox: qHTS assay for MDR1-selective chemotherapeutics: Primary screen using the parental adenocarcinoma cell KB-3-1; AID 1347075, 2019; Potency, µM (top dose mostly 46.1 µM), most hits filed as cytotoxic; 1.4% of 400,000 active; KB-3-1 viability, CellTiter-Glo ATP luminescence, 72 h; also: % is scaled to controls: 0 for no effect and ±100 for the full control effect; nearly all actives have a fitted effect of over 60% in size
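KB-3-1 cells, DMEM (no phenol red) + 10% FBS; compound by pin transfer, 72 h, 37 °C. Readout: CellTiter-Glo luminescence after 10 min. Data normalized, curve-fitted.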
* = called active by the depositor; i = inactive; ? = inconclusive; nt = no result shown; [ ] = remark or other dose. Sampled rows, rich in hits. Any-hit rate of the full collection: about 8%. Calls follow the shape of the dose curve; as a rule, active = well fitted curve in the direction sought with a large enough effect; inconclusive = small, poorly fitted or top-dose-only effect, or another doubt; inactive = no such curve, though single readings can be large; an effect the other way counts as inactive or inconclusive. Potency is read from the fitted curve at half-maximal effect.

SMILES	HT1080 IDH1KD tx	MCF10A rereplic	SW480 rereplic	HT1080NT lethal	KB-V1 MDR tox	KB-3-1 cytotox
Cc1nn(-c2ccccc2)c(C)c1C(=O)NCc1ccc(S(N)(=O)=O)cc1	0%	21%	-5%	-1%	i	i
O=C(NCCc1ccccc1)c1ccc2nc(-c3ccco3)c(-c3ccco3)nc2c1	-1%	21µM*	?	4%	?	?
COc1ccc2nc(SCC(=O)NCc3ccccc3)[nH]c2c1	-4%	13%	?	-5%	i	i
CCN(CC)S(=O)(=O)c1cccc2cccnc12	1%	-2%	-23%	-2%	i	i
CC(Oc1cc(F)ccc1[N+](=O)[O-])C(=O)Nc1ccc(S(=O)(=O)N2CCCC2)cc1 (configuration not stated)	0%	21µM*	16µM*	-25%	?	i
Cc1ccc(CN(Cc2cccnc2)C(=O)CN2C(=O)COc3ccccc32)o1	11%	0%	-3%	8%	i	i
O=C1[C@H]2CCCC[C@H]2C(=O)N1CCCCN1CCN(c2nsc3ccccc23)CC1	?	?	?	23µM*	i	?
CC(=O)NC1CCCc2c1cnn2-c1ccc(C(C)(C)C)cc1 (configuration not stated)	-3%	-1%	0%	-1%	i	i
C/C(=N\Nc1nc(C)cc(-c2ccccc2)n1)c1ccc(O)cc1	-14%	0%	?	10µM*	?	i
O=Nc1c(O)n(Cc2cccc(Cl)c2)c2ccccc12	18µM*	?	12%	15µM*	i	i
CCN(C(=O)C(C)N1C(=O)/C(=C/c2ccco2)SC1=S)C1CCS(=O)(=O)C1 (configuration not stated)	-18%	24%	4.1µM*	-13%	i	?
CC(C)c1ccc(S(=O)(=O)c2cnc(SCC(=O)Nc3ccc(F)cc3F)nc2N)cc1	nt	nt	nt	nt	i	i
Cc1ccc(S(=O)(=O)NC2(C(F)(F)F)NC(=O)N(c3ccccc3F)C2=O)cc1 (configuration not stated)	11%	-6%	-11%	10%	i	i
Cc1ccc(C2c3cccn3CCN2S(=O)(=O)c2ccc([N+](=O)[O-])cc2)cc1 (configuration not stated)	nt	nt	nt	nt	i	i
CC(=O)[C@@]1(O)C(C)CC2C3C=C(C)C4=Cc5c(cnn5-c5ccccc5)C[C@]4(C)C3C(O)C[C@@]21C (some centres not stated)	21µM*	15µM*	8.2µM*	4.6µM*	?	?
N#Cc1c(-c2ccc(Cl)cc2)cc(-c2cccs2)nc1SCC(=O)O	-24%	23µM*	5%	-1%	i	i
COc1ccc(OC)c(-n2nnnc2SCC(=O)NCCc2ccccc2)c1	9%	5.8µM*	7.3µM*	7%	?	i
CC(=O)c1ccc(-n2nnnc2SCC(=O)N2CCc3ccccc3C2)cc1	12%	-3%	?	8%	12µM*	i
COc1cccc(NC(=O)CCc2nc(-c3ccccc3F)no2)c1	-1%	20%	4%	-23%	i	i
CCOC(=O)C1(Cc2cccc(F)c2)CCN(Cc2cnn(CC)c2)CC1	?	?	4%	-6%	i	i
O=C(CSc1nc2ncccc2[nH]1)Nc1c(F)cc(F)cc1Br	0%	-2%	-7%	16%	i	i
O=C(Nc1ccccc1)c1snc2c(=O)[nH]cnc12	10%	-3%	-121%	11%	4.1µM*	?
COc1ccc(-c2csc3nc(C)nc(N4CCCCC4)c23)cc1OC	?	?	?	16µM*	?	?
CN1CCN(NC(=O)c2cccc(C(F)(F)F)c2)CC1	17%	-2%	5.8µM*	25%	i	i
COc1cc(/C=N/N=C(/N)c2nonc2N)cc(Br)c1OCc1ccccc1C	?	13µM*	1%	?	i	i
SMILES	HT1080 IDH1KD tx	MCF10A rereplic	SW480 rereplic	HT1080NT lethal	KB-V1 MDR tox	KB-3-1 cytotox
COc1cc(NC(=O)c2ccccc2)ccc1NC(=O)c1cc2ccccc2o1	6%	?	6%	-1%	i	i
O=C(CSc1nnc(-c2ccccc2)n1-c1ccccc1)N1c2ccccc2Sc2ccccc21	8%	15%	-1%	10%	i	i
Cc1ccc(S(=O)(=O)Cn2nnnc2C(C)N2CCN(C(=O)c3ccco3)CC2)cc1 (configuration not stated)	-1%	5%	8%	4%	i	i
C/C(=N\Nc1nc(C)cc(-c2ccccc2)n1)c1ccc(C)o1	-10%	26%	7%	0%	?	i
N#C/C(=C(/O)c1cc2ccccc2o1)c1nc2ccccc2s1	6%	8.2µM*	?	0%	?	21µM*
CC(=O)[C@H]1CC[C@H]2[C@@H]3CC=C4C[C@@H](O)CC[C@]4(C)[C@H]3CC[C@]12C	4%	-2%	-1%	29%	?	?
CN(C(=O)COc1ccc2c(-c3ccccc3)cc(=O)oc2c1)C1CCS(=O)(=O)C1 (configuration not stated)	5%	?	13µM*	-1%	i	i
N#Cc1c(C(F)(F)F)cc(-c2ccccc2)[nH]c1=O	1%	?	14%	-2%	?	i
Cc1ccnc(NC(=O)c2ccc3c(c2)NC(=O)C(C)S3)c1 (configuration not stated)	-16%	3%	5%	-6%	i	18µM*
CCN(CC)S(=O)(=O)c1cccc(NC(=O)C(=O)c2c(-c3ccccc3)cc3ccccn23)c1	-1%	7%	2%	0%	3.3µM*	i
CC(=C/c1ccccc1)/C=N/NC(=O)c1nnn(-c2nonc2N)c1CN1CCC(C)CC1	-2%	6%	?	0%	?	i
CCCCCc1ccc(-c2nnc(N)s2)cc1	-15%	?	-9%	-12%	?	i
CN(CC(=O)Nc1ccc(F)cc1)C(=O)c1cccc(NS(=O)(=O)c2ccccc2)c1	1%	-6%	-10%	3%	i	i
COCCNC(=O)c1onc(CCl)c1C(=O)OC	-1%	8%	?	3%	i	i
CC(C)OCCCNC(=O)c1ccc(NC(=O)C2=CSCCO2)cc1	8%	3%	-3%	12%	i	i
O=C(CCCCCCCCC(=O)N1CCCCC1)N1CCCCC1	3%	18%	?	8%	2.3µM*	?
O=C(Cc1ccc(Cl)cc1)N/N=C/c1ccc(O)c(O)c1	-29%	nt	nt	-16%	?	?

From PubChem
